PubChem BioAssay AID1076 (NMMLSC, 2008)
The source made the active and inactive calls.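 How the source made its calls: active means cell event count below 40, meaning activity score above 60 where score is 100 minus count; inactive means the rest.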

Assay: cytotoxicity in LNCaP prostate cells – cell-based, cell event count, single point, cytotoxicity control for prostate differentiation activator project, confirmation (AID 1076);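 further: counts scatter-gated live cells after medium removal discards detached dead cells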
Conditions: LNCaP cell loss, flow cytometry event count, 4 d, stronger effect = lower value

SMILES	cell event count (at 100 µM)	cell event count (event count, at 10 µM)
Cc1ccc(-c2noc(CCC(=O)NC3CCN(Cc4ccccc4)CC3)n2)cc1	9 (active)	77.5
Cc1ccccc1-c1nc(CN2CCC(C(=O)O)CC2)c(C)o1	217 (inactive)	207
Cc1ccc2c(c1)NC(=O)C(CC(=O)NCCCN1CCN(c3cc(Cl)ccc3C)CC1)O2 (stereo not given)	6 (active)	66
CCCN(CCC)CCNC(=O)C1CCN(Cc2nc(-c3ccc(Cl)cc3)oc2C)CC1	55 (inactive)	120
O=C(CCn1c(=O)oc2ccccc21)NCCCN1CCN(c2ccc(F)cc2)CC1	213 (inactive)	127
